What was measured:
Assay in all cases: DAPPL (digital affinity profiling via proximity ligation, sequencing); 10 mM Tris-HCl pH 7.5, 50 mM NaCl, 1 mM DTT, 4% glycerol, room temperature, 30 min; GST-TFs on glutathione beads, 16-mer random dsDNA library, 0.1% formaldehyde crosslink after washing; high values mean tight binding
Settings in all cases: protein: recombinant; tags: N-terminal GST; dsDNA, one strand shown
FLI1 = target: T1, FLI1 (Homo sapiens, UniProt Q01543 1-452)
T1 sequence: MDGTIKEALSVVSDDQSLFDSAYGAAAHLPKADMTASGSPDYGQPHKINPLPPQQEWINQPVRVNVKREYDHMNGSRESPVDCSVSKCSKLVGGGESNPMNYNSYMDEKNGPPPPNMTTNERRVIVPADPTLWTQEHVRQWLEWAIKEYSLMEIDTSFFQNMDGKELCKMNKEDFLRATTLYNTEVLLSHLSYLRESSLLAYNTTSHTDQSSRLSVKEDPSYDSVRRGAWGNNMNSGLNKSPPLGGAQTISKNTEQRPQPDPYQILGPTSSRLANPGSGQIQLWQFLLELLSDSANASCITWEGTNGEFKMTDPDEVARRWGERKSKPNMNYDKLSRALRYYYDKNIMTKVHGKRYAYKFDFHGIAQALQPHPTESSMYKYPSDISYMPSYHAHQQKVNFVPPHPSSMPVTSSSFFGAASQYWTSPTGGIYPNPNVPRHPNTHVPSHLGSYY
Outline: (§1)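 Human transcription factors were made in yeast as GST fusions, captured on glutathione beads and barcoded with DNA. With a tag-only sample included, the pool was incubated with 200 nmole of a random double-stranded 16-mer DNA library in Tris/NaCl/DTT/glycerol buffer at room temperature for 30 min, then crosslinked with 0.1% formaldehyde after washing, ligated by proximity, amplified and sequenced. For binding signal, each hexamer's read frequency for a factor is divided by its frequency for the tag-only sample.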

ELK1 = target: T2, ELK1 (Homo sapiens, UniProt P19419 1-428)
T2 sequence: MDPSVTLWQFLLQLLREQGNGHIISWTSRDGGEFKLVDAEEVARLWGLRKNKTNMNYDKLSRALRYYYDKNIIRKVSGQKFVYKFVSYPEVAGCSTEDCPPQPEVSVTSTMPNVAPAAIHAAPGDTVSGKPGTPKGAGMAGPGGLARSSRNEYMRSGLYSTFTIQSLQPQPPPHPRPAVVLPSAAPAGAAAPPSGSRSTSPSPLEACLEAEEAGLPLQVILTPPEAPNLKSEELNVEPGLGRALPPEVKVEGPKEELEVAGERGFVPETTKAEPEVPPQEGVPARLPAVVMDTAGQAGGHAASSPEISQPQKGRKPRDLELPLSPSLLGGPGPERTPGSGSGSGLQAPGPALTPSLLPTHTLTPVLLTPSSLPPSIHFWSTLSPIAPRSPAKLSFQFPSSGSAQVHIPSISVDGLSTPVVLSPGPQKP
Outline: as §1

GABPA = target: T3, GABPA (Homo sapiens, UniProt Q06546 1-454)
T3 sequence: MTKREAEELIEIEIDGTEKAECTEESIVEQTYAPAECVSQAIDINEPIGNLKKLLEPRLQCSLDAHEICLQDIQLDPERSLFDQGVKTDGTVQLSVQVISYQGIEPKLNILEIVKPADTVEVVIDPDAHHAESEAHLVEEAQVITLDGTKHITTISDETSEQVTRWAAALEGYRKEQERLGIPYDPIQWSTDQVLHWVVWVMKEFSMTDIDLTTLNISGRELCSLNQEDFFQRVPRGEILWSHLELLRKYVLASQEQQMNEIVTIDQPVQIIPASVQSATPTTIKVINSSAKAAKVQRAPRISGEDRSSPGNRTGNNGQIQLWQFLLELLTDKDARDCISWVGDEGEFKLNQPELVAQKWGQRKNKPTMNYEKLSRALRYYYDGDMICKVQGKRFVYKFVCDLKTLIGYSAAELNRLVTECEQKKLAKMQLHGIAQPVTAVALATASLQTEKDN
Outline: as §1

ERG = target: T4, ERG (Homo sapiens, UniProt P11308 1-479)
T4 sequence: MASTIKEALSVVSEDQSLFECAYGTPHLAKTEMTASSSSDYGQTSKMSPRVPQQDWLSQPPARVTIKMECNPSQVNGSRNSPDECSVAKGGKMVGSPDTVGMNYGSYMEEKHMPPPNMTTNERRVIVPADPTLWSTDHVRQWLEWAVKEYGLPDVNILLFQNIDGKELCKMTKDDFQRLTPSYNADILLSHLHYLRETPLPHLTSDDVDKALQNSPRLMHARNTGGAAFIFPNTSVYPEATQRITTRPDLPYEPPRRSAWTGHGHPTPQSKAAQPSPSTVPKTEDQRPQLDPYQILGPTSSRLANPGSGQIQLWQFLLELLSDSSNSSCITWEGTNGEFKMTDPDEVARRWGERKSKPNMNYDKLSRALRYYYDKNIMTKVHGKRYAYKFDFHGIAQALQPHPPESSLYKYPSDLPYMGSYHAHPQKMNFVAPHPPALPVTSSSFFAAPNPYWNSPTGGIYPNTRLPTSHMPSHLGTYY
Outline: as §1

ELF1 = ELF1 (Homo sapiens, UniProt P32519 1-619)
Outline: as §1

EHF = target: T5, EHF (Homo sapiens, UniProt Q9NZC4 1-300)
T5 sequence: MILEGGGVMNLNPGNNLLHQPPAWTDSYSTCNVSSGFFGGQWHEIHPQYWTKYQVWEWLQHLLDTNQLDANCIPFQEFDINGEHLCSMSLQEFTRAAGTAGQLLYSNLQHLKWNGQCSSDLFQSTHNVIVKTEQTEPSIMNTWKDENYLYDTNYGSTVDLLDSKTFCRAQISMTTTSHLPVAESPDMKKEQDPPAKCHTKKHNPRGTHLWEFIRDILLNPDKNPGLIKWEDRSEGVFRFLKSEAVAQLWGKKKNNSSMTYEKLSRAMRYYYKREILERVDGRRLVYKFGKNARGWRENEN
Outline: as §1

SPI1 = SPI1 (Homo sapiens, UniProt P17947 1-270)
Outline: as §1

SPIB = SPIB (Homo sapiens, UniProt Q01892 1-262)
Outline: as §1

ELK3 = target: T6, ELK3 (Homo sapiens, UniProt P41970 1-407)
T6 sequence: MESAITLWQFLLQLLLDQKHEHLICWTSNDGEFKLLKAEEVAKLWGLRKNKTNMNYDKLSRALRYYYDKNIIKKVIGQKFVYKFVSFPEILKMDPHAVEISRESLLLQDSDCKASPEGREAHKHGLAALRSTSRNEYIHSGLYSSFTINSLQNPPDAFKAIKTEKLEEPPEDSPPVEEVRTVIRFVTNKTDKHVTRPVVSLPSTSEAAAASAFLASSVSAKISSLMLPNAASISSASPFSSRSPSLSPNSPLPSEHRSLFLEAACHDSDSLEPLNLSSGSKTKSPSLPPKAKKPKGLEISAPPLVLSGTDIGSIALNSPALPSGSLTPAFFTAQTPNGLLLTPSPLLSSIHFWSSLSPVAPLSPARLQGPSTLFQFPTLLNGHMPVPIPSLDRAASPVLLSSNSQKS
Outline: as §1

Sequence of SPIB (Q01892 whole entry): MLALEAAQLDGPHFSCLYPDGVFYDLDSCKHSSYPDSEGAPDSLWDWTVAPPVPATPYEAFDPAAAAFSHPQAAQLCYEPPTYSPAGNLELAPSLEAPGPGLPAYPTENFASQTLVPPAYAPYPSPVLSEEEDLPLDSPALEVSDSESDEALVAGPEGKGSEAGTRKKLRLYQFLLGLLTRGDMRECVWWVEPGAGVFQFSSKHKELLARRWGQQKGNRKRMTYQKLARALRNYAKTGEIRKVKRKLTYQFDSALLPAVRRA
Sequence of ELF1 (P32519 whole entry): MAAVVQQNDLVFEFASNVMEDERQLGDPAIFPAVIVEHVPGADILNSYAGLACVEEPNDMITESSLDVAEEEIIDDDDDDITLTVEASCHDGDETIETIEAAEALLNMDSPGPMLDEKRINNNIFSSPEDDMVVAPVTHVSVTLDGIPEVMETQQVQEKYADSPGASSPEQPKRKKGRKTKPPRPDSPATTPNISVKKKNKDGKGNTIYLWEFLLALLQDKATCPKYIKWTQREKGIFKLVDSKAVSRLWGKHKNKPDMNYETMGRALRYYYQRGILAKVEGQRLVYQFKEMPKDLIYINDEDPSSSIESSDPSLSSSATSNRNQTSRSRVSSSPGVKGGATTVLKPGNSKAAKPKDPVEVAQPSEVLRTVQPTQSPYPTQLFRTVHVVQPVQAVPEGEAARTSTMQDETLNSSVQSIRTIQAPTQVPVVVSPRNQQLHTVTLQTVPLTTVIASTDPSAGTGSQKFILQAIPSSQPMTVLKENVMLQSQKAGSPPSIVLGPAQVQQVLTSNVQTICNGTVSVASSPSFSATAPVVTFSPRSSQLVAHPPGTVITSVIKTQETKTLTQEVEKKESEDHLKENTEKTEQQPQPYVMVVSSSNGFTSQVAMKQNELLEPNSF

Row | Sequence | binding signal (FLI1) | binding signal (ELK1) | binding signal (GABPA) | binding signal (ERG) | binding signal (ELF1) | binding signal (EHF) | binding signal (SPI1) | binding signal (SPIB) | binding signal (ELK3)
1 | CTGCTC | 1.32 fold enrichment (6-mer frequency, TF over GST control) | 1.37 fold enrichment (6-mer frequency, TF over GST control) | 1.18 fold enrichment (6-mer frequency, TF over GST control) | 1.28 fold enrichment (6-mer frequency, TF over GST control) | 1.34 fold enrichment (6-mer frequency, TF over GST control) | 1.27 fold enrichment (6-mer frequency, TF over GST control) | 1.29 fold enrichment (6-mer frequency, TF over GST control) | 1.39 fold enrichment (6-mer frequency, TF over GST control) | 1.3 fold enrichment (6-mer frequency, TF over GST control)
2 | CTCTTC | 1.62 fold enrichment (6-mer frequency, TF over GST control) | 1.64 fold enrichment (6-mer frequency, TF over GST control) | 1.66 fold enrichment (6-mer frequency, TF over GST control) | 1.71 fold enrichment (6-mer frequency, TF over GST control) | 1.66 fold enrichment (6-mer frequency, TF over GST control) | 1.69 fold enrichment (6-mer frequency, TF over GST control) | 1.6 fold enrichment (6-mer frequency, TF over GST control) | 1.84 fold enrichment (6-mer frequency, TF over GST control) | 1.66 fold enrichment (6-mer frequency, TF over GST control)
3 | ACTCTG | 1.28 fold enrichment (6-mer frequency, TF over GST control) | 1.23 fold enrichment (6-mer frequency, TF over GST control) | 1.38 fold enrichment (6-mer frequency, TF over GST control) | 1.24 fold enrichment (6-mer frequency, TF over GST control) | 1.37 fold enrichment (6-mer frequency, TF over GST control) | 1.33 fold enrichment (6-mer frequency, TF over GST control) | 1.26 fold enrichment (6-mer frequency, TF over GST control) | 1.21 fold enrichment (6-mer frequency, TF over GST control) | 1.14 fold enrichment (6-mer frequency, TF over GST control)
4 | AATGCT | 1.16 fold enrichment (6-mer frequency, TF over GST control) | 1.17 fold enrichment (6-mer frequency, TF over GST control) | 1.14 fold enrichment (6-mer frequency, TF over GST control) | 1.16 fold enrichment (6-mer frequency, TF over GST control) | 1.16 fold enrichment (6-mer frequency, TF over GST control) | 1.14 fold enrichment (6-mer frequency, TF over GST control) | 1.12 fold enrichment (6-mer frequency, TF over GST control) | 1.16 fold enrichment (6-mer frequency, TF over GST control) | 1.12 fold enrichment (6-mer frequency, TF over GST control)
5 | GATCTC | 1.43 fold enrichment (6-mer frequency, TF over GST control) | 1.19 fold enrichment (6-mer frequency, TF over GST control) | 1.16 fold enrichment (6-mer frequency, TF over GST control) | 1.2 fold enrichment (6-mer frequency, TF over GST control) | 1.27 fold enrichment (6-mer frequency, TF over GST control) | 1.42 fold enrichment (6-mer frequency, TF over GST control) | 1.28 fold enrichment (6-mer frequency, TF over GST control) | 1.25 fold enrichment (6-mer frequency, TF over GST control) | 1.23 fold enrichment (6-mer frequency, TF over GST control)
6 | AAAGTA | 1.14 fold enrichment (6-mer frequency, TF over GST control) | 1.1 fold enrichment (6-mer frequency, TF over GST control) | 1.17 fold enrichment (6-mer frequency, TF over GST control) | 1.13 fold enrichment (6-mer frequency, TF over GST control) | 1.13 fold enrichment (6-mer frequency, TF over GST control) | 1.15 fold enrichment (6-mer frequency, TF over GST control) | 1.1 fold enrichment (6-mer frequency, TF over GST control) | 1.18 fold enrichment (6-mer frequency, TF over GST control) | 1.24 fold enrichment (6-mer frequency, TF over GST control)
7 | TTGATA | 1.23 fold enrichment (6-mer frequency, TF over GST control) | 1.29 fold enrichment (6-mer frequency, TF over GST control) | 1.31 fold enrichment (6-mer frequency, TF over GST control) | 1.17 fold enrichment (6-mer frequency, TF over GST control) | 1.24 fold enrichment (6-mer frequency, TF over GST control) | 1.14 fold enrichment (6-mer frequency, TF over GST control) | 1.14 fold enrichment (6-mer frequency, TF over GST control) | 1.08 fold enrichment (6-mer frequency, TF over GST control) | 1.01 fold enrichment (6-mer frequency, TF over GST control)
8 | TTCATT | 1.25 fold enrichment (6-mer frequency, TF over GST control) | 1.19 fold enrichment (6-mer frequency, TF over GST control) | 1.16 fold enrichment (6-mer frequency, TF over GST control) | 1.2 fold enrichment (6-mer frequency, TF over GST control) | 1.24 fold enrichment (6-mer frequency, TF over GST control) | 1.21 fold enrichment (6-mer frequency, TF over GST control) | 1.21 fold enrichment (6-mer frequency, TF over GST control) | 1.22 fold enrichment (6-mer frequency, TF over GST control) | 1.23 fold enrichment (6-mer frequency, TF over GST control)
